KCNQ2 enhance: potentiators of rat KCNQ2 potassium channel | CHO-K1 KCNQ2, FluxOR thallium flux fluorescence; stronger effect = higher value | actives 0.54% (n = 310,000) | B-score at 10 µM | O88943;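 active = fluorescence ratio B-score at least 3 SD of library B-scores, with initial fluorescence B-score within 3 of them, cut at about 5.3 in these data; same plate scores as AID 2156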;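 also: B-score of peak minus minimum over baseline fluorescence ratio after K+ and Tl+ stimulus; positive B-score means potentiation of KCNQ2 with more thallium influx and brighter signal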
KCNQ2 block: KCNQ2 (rat) channel inhibition; O88943; CHO-K1 KCNQ2, FluxOR thallium flux, 20 min; stronger effect = lower value; B-score at 10 µM; actives 1.1% (n = 310,000); AID 2156;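 active = fluorescence ratio B-score at most minus 3 library SDs, with starting brightness B-score within 2 library SDs, cut at about -5.5 in these data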
Kir21 conf inh: confirmation of mouse Kir2.1 potassium channel inhibitors | Kir2.1-expressing cells, FluxOR thallium flux fluorescence; stronger effect = lower value | actives 41% (n = 2,300) | shares compounds with KCNQ2 enhance | AID 2032 | Tl flux remaining, % of negative control (stronger effect = lower value), % at 10 µM;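 active = Primary-screen hit whose thallium flux fell at least 3 control SD below untreated wells in both duplicates, with normal baseline fluorescence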
HEK293 Tl flux: alters thallium flux in parental HEK293 cells, Kir2.1 counter-screen; AID 2105; FluxOR signal as % of negative control (100 = no effect), % at 10 µM; actives 19% (n = 2,300); shares compounds with KCNQ2 enhance; FluxOR thallium flux fluorescence; 0% = unstimulated blank wells;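 active = dye signal at least 3 control SD above or below untreated wells in both duplicates, raw fluorescence within 3, either direction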;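 also: percent is based on the flux ratio of peak minus minimum fluorescence over baseline F0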
CHO-K1 ctr: parental CHO-K1 activity in KCNQ2 potentiator counter-screen; shares compounds with KCNQ2 enhance; parental CHO-K1 cells, FluxOR thallium flux fluorescence; zero = vehicle mean+3SD, 100% = vehicle-minus-blank window; activity increase over 3SD of controls, % at 10 µM; actives 43% (n = 1,200); AID 2282;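 active = signal rise of at least 3 SD above the untreated control mean, in both duplicate wells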;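 also: counter screen of KCNQ2 potentiator hits so any rise reflects channel-independent effects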
KCNQ1 pot spec: human KCNQ1 counter-target activity of KCNQ2 potentiators. actives 28% (n = 1,200). shares compounds with KCNQ2 enhance. activation over 3SD threshold, % at 10 µM. CHO KCNQ1 stable, FluxOR thallium flux fluorescence; beyond 3SD, as % of vehicle-control signal;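 active = fluorescence ratio rise of at least 3 SD of vehicle wells above their mean, in both replicate wells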
KCNQ2 pot confirm: rat KCNQ2 channel potentiator confirmation; CHO-KCNQ2 cells, FluxOR thallium flux fluorescence; actives 68% (n = 1,200); AID 2287; shares compounds with KCNQ2 enhance; potentiation, less the hit threshold, % at 10 µM;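 active = fluorescence ratio rising 3 SD or more over the vehicle control mean in both replicates, plus primary screen hit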;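 also: peak minus minimum thallium fluorescence divided by baseline after K/Tl stimulus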
Kir2-1 sel: selectivity of KCNQ2 potentiators: effect on mouse Kir2.1. shares compounds with KCNQ2 enhance. HEK293 Kir2.1, FluxOR thallium flux fluorescence. activity over 3SD threshold, % at 10 µM. actives 2% (n = 1,200);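 active = fluorescence ratio rise of at least 3 SD above the vehicle-control mean, seen in both replicates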
KCNQ2 W236L MoA: rat KCNQ2 W236L mutant potentiation by KCNQ2 potentiators | shares compounds with KCNQ2 enhance | AID 2558 | current increase over 3SD of negative controls (%), stronger effect = higher value, % at 25 µM | actives 10% (n = 940) | CHO KCNQ2-W236L, automated patch clamp current;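 active = current increase at least 3 SD of the untreated controls above them in both duplicate recordings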
Target sequence (O88943 whole entry W236L, looked up): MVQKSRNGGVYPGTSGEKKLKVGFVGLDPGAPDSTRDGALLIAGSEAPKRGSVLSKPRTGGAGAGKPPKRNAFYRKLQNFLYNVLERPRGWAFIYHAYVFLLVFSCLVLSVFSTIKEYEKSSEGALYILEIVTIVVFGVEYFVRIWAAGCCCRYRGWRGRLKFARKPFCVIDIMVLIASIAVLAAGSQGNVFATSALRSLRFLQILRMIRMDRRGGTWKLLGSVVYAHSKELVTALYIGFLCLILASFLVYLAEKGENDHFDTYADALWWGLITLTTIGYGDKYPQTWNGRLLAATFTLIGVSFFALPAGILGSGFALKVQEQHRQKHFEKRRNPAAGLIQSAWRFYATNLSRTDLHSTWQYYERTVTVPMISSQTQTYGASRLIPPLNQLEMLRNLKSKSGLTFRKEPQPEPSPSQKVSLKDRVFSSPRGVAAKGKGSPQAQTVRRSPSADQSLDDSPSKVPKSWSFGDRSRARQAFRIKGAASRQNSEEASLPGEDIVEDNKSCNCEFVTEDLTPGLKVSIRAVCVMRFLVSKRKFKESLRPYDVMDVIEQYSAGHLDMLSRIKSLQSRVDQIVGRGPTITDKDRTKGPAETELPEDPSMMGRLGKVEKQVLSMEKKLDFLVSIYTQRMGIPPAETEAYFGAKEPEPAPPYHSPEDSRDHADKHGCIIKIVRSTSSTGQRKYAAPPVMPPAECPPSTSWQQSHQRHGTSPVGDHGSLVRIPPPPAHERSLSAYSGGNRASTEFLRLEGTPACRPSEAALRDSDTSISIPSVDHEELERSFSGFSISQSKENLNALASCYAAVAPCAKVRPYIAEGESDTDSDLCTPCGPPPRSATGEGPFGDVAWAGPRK
Each line names hits and unclear results; the compound was inactive in the other large screens (follow-up assays come after a bar, where shown). In the library only some 1.6% were active in any assay of this set; here they are far more common.

CC1CCC(C(C)C)C(OC(=O)COC(=O)c2cccn2C)C1 (centres undefined)	none (no result: KCNQ2 enhance)
Cc1ccc(S(=O)(=O)Nc2c(Cl)c(Cl)c(O)c3ccccc23)cc1	KCNQ2 enhance 6.4 | Kir21 conf inh inactive | HEK293 Tl flux inactive | CHO-K1 ctr inactive | KCNQ1 pot spec 68 | KCNQ2 pot confirm inactive | Kir2-1 sel inactive | KCNQ2 W236L MoA inactive
O=C(CCCc1ccccc1)NCCc1ccc(F)cc1	none (no result: KCNQ2 enhance)
O=C(O)c1ccccc1NS(=O)(=O)c1cccc(C(F)(F)F)c1	none (no result: KCNQ2 enhance)
COc1cc(-c2cc(C(=O)Nc3nc4ccccc4s3)c3ccccc3n2)cc(OC)c1OC	none (no result: KCNQ2 enhance)
CCOC(=O)c1cnc2c(OC)cccc2c1N1CCN(c2ccc(OC)cc2)CC1	none (no result: KCNQ2 enhance)
COc1ccc(C(=O)NCc2nnc(SCC(=O)NC3CCCC3)o2)cc1	none (no result: KCNQ2 enhance)
COc1ccccc1CNC(=O)CCc1nnc2ccc(NCCCN3CCCC3=O)nn12	none (no result: KCNQ2 enhance)
CCCCn1c(NC(=O)c2ccc(F)cc2)c(C#N)c2nc3ccccc3nc21	KCNQ2 enhance 5.7 | Kir21 conf inh inactive | HEK293 Tl flux 66% | CHO-K1 ctr 103 | KCNQ1 pot spec inactive | KCNQ2 pot confirm inactive | Kir2-1 sel inactive | KCNQ2 W236L MoA inactive
Cc1ccc(S(=O)(=O)Nc2cccc(C(=O)NCc3ccc(S(N)(=O)=O)cc3)c2)cc1	none
Cc1ccc(-n2cc(CN3CCN(C(=O)c4ncn[nH]4)CC3)c(-c3ccc(F)cc3)n2)cc1	none (no result: KCNQ2 enhance)
Cc1ccc(-c2nc3c(c(=O)[nH]c(=O)n3CC(C)C)n2CC(C)C)cc1[N+](=O)[O-]	none (no result: KCNQ2 enhance)
CCCCn1c(C(C)NC(=O)CC)nc2ccccc21 (centres undefined)	none
CCOc1ccc2nc(N3CCCCCC3)sc2c1	none
COCCNc1c(-c2ccc(OC)cc2)nc2ccc(Cl)cn12	none (no result: KCNQ2 enhance)
COc1cccc(N=Nc2c(N)[nH]n3c(=O)cc(-c4ccccc4)nc23)c1	KCNQ2 enhance 5.9 | Kir21 conf inh inactive | HEK293 Tl flux inactive | CHO-K1 ctr inactive | KCNQ1 pot spec inactive | KCNQ2 pot confirm inactive | Kir2-1 sel inactive
O=C(c1ccco1)N1CCC(c2nc3ccccc3[nH]2)CC1	none (no result: KCNQ2 enhance)
O=C(Nn1cc(C(=O)Nc2ccccc2F)c2ccccc2c1=O)c1cnccn1	none (no result: KCNQ2 enhance)
Cc1ccc(C)c(-c2cc(C(=O)Nc3nccs3)c3ccccc3n2)c1	none (no result: KCNQ2 enhance)
O=C(O)c1ccc2c(c1)C1C=CCC1C(c1ccncc1)N2 (centres undefined)	none
CCOC(=O)C1(CC2CCCCO2)CCN(Cc2cc3ccccc3[nH]2)CC1 (centres undefined)	KCNQ2 enhance 8.4 | CHO-K1 ctr inactive | KCNQ1 pot spec inactive | KCNQ2 pot confirm inactive | Kir2-1 sel inactive
CCOC(=O)COc1coc(CN2CCN(c3ccc(F)cc3)CC2)cc1=O	none (no result: KCNQ2 enhance)
CC(OC(=O)c1ccc(-c2ccc([N+](=O)[O-])cc2)o1)C(=O)NC(N)=O (centres undefined)	none
O=C(OCC(=O)N1CCN(C(=O)c2ccco2)CC1)c1cc(-c2ccccc2)nc2ccccc12	none (no result: KCNQ2 enhance)
Fc1cccc2sc(Nc3nnc(-c4ccco4)o3)nc12	KCNQ2 enhance 16 | Kir21 conf inh inactive | HEK293 Tl flux 310% | CHO-K1 ctr 130 | KCNQ1 pot spec inactive | KCNQ2 pot confirm 45 | Kir2-1 sel inactive | KCNQ2 W236L MoA inactive
Cc1cc2cccc(C)c2nc1SCC(=O)NC1CCCCC1	KCNQ2 enhance 12.6 | Kir21 conf inh inactive | HEK293 Tl flux inactive | CHO-K1 ctr inactive | KCNQ1 pot spec inactive | KCNQ2 pot confirm 0.3 | Kir2-1 sel inactive | KCNQ2 W236L MoA inactive
CCc1nc(SCC(=O)N2CCCCC2)c2c(=O)n(C)c(=O)n(C)c2n1	KCNQ2 enhance 9.12 | Kir21 conf inh inactive | HEK293 Tl flux inactive | CHO-K1 ctr inactive | KCNQ1 pot spec inactive | KCNQ2 pot confirm 41.9 | Kir2-1 sel inactive | KCNQ2 W236L MoA inactive
CCOC(=O)c1c(CSc2ccsc2)n(C)c2cc(Br)c(O)c(CN(C)C)c12	none (no result: KCNQ2 enhance) | Kir21 conf inh 60% | HEK293 Tl flux 66%
COc1ccc(Nc2nc(N3CCCCC3)c3ccccc3n2)cc1	none (no result: KCNQ2 enhance)
COc1cccc(-c2cc(C(=O)NC3CCCC3)c3ccccc3n2)c1	none (no result: KCNQ2 enhance)
c1ccc2c(c1)OC(CCCN1CCCCC1)c1ccccc1S2 (centres undefined)	none (no result: KCNQ2 enhance) | Kir21 conf inh 49% | HEK293 Tl flux inactive
Cc1cc(-c2n[nH]c(=S)n2/N=C/C(Cl)=C/c2ccccc2)n[nH]1	none (no result: KCNQ2 enhance)
COc1ccc([N+](=O)[O-])cc1NC(=O)C1C2C=CC(C2)C1C(=O)O (centres undefined)	none
O=C(NC(=S)Nc1ccccc1N1CCCC1)c1ccco1	KCNQ2 enhance 7.5 | Kir21 conf inh inactive | HEK293 Tl flux 182% | CHO-K1 ctr 69 | KCNQ1 pot spec inactive | KCNQ2 pot confirm inactive | Kir2-1 sel inactive | KCNQ2 W236L MoA inactive
Cc1cccc(Cl)c1NC(=S)NCCc1ccccn1	none (no result: KCNQ2 enhance)
COc1ccc(NC(=O)C(c2ccc(OC)cc2)N(C)C(=O)c2cnccn2)cc1 (centres undefined)	KCNQ2 enhance 6.4 | Kir21 conf inh inactive | HEK293 Tl flux inactive | CHO-K1 ctr 0.6 | KCNQ1 pot spec inactive | KCNQ2 pot confirm 24 | Kir2-1 sel inactive | KCNQ2 W236L MoA inactive
Cc1cc(C)c(S(=O)(=O)N2CCOC2CNC(=O)C(=O)NCCN(C)C)c(C)c1 (centres undefined)	none
O=C(c1ccc(OC2CCN(CCCc3ccccc3)CC2)cc1)N1CCCC1	none | Kir21 conf inh 72% | HEK293 Tl flux inactive
Cc1cccc(NC(=O)C2Cc3ccccc3CN2C(=O)OCc2ccccc2)c1C (centres undefined)	none (no result: KCNQ2 enhance)
O=S(=O)(NC(=NCCc1ccc(Cl)cc1)c1ccccc1Cl)c1cccs1	none (no result: KCNQ2 enhance)
COc1ccc(/C=N/Nc2nc(N3CCCC3)nc(N3CCCC3)n2)cc1	none (no result: KCNQ2 enhance)
O=c1[nH]cc(I)cc1I	KCNQ2 enhance 7.43 | Kir21 conf inh inactive | HEK293 Tl flux inactive | CHO-K1 ctr 133.0 | KCNQ1 pot spec 31.5 | KCNQ2 pot confirm inactive | Kir2-1 sel inactive
CCOC(=O)c1ccc(NC(=O)COc2ccc(CNCCO)cc2OCC)cc1	none

Screening results (PubChem)
